Bioassay records as filed in PubChem BioAssay.
Not all results are given here.
aSyn 5UTR act: Activators working through SNCA 5'UTR binding (MLPCN); alpha-synuclein 5'UTR reporter, activators screen; activity score, % (tested at 7.5 µM), hits read low; hit rate 7.1% among 300,000; in the data active = activity score below about -60%
* = called active by the depositor.

SMILES | aSyn 5UTR act
COc1ccc(/C=C/C(=O)Nc2cccc(C(C)=O)c2)cc1 | -95*
CC(C)(C)C(=O)Nc1ccc(-c2cc3cc(Cl)ccc3o2)cc1 | -124*
Cc1cc(N2CCCCC2)nc2ccc(NC(=O)CCC(=O)NCCC(C)C)cc12 | -131*
C/C(=N/NC(=O)c1ccccn1)c1ccncc1 | -116*
Cc1cccc(NC(=O)CSc2nc(C)c(CC(=O)c3ccc(Br)cc3)c(C)c2C#N)c1C | 49
CC(C)Oc1ccc(C(=O)Nc2ccc(C(F)(F)F)n(C)c2=O)cc1 | -82*
O=C(NC1CCCCC1)c1cc(-c2ccccc2Cl)on1 | -162*
CNc1nc(-c2ccc3c(c2)CCN3C(=O)CC(C)(C)C)c(C)s1 | -118*
CCc1ccc(-c2cc(C(=O)NCc3ccccn3)c3ccccc3n2)cc1 | -227*
COCCCNC(=O)c1cc2c(-c3ccc(Cl)cc3)nn(C)c2s1 | -72*
CS/C(N)=N/C(=S)Nc1cccc(Cl)c1 | -143*
Cc1cc(/C=N/n2cnnc2)c(C)n1-c1ccc(OCc2ccc(Cl)cc2Cl)cc1 | 113
Cc1ccc(NC(=O)Nc2ccc3c(c2)OCO3)cc1F | -109*
Cc1ccc(S(=O)(=O)Nc2cc(-c3nn(C)c(=O)c4ccccc34)ccc2N2CCOCC2)cc1 | 78
Cc1ccc(C(=O)NC2=NCCS2)cc1Cl | -110*
COCCN(C(=O)c1ccccc1F)c1nc(-c2ccc(OC)cc2)cs1 | -73*
O=C(NC(C(=O)c1ccccc1)n1ccc(=O)[nH]c1=O)c1ccccc1 (stereo not given) | -208*
O=C1N/C(=C/c2ccsc2)C(=O)N1c1ccccc1 | -96*
O=C(Nc1ccc(Nc2ccccc2)cc1)c1ccccc1 | -176*
O=C(Nc1ccc(Br)cc1)c1ccccc1Br | -200*
Oc1ccc(/C=N/Nc2cccc(Cl)n2)c(O)c1 | -244*
O=C(Nc1ccc(F)cc1)c1ccc(NC(=O)C2CCCO2)cc1 (stereo not given) | -128*
CN1C(=C2C(=O)OC(C)(C)OC2=O)Sc2ccccc21 | -79*
Cc1ccc(NC(=S)NCCc2ccccc2)nc1 | -99*
O=C(Nc1nncs1)c1cc2c(s1)CCC2 | -132*
SMILES | aSyn 5UTR act
CC(C)(C)C(=O)O/N=C(\N)c1ccc(-c2csnn2)cc1 | -131*
COc1ccc(Br)cc1C(=O)Nc1cc(C)cc(C)c1 | -62*
CC(C)(C)OC(=O)N/N=C/c1ccc(Br)cc1 | -132*
CC(C)CCOCC(=O)Nc1cccc(C(=O)O)c1 | -73*
CC(C)Cc1nnc(NC(=O)c2cc3c(s2)CCC3)s1 | -207*
C=CCN=c1scc(C)n1/N=C/c1ccc(O)c(O)c1 | -156*
O=C1C2C(C(=O)N1/N=C/c1cccc([N+](=O)[O-])c1)C1C=CC2C12CC2 (stereo not given) | -153*
Cc1cc(O)cc2c1C(=O)/C(=C/c1ccco1)O2 | -116*
COc1cccc(NC(=O)c2ccn(C)n2)c1 | -73*
Cc1oc(-c2ccc(Cl)cc2)cc1C(=O)O | -83*
Nc1ncccc1OCc1ccc(Cl)c(Cl)c1 | -149*
Clc1ccccc1Cn1nnc2c(N3CCOCC3)nc(C3CC3)nc21 | 55
CCOc1ccc(/C=C/C(=O)c2ccccc2)cc1OC | -112*
CCOC(=O)c1c(C)[nH]c(N=Nc2ccccc2)c1C | -143*
C=CCN=C(NC#N)SCC(=O)c1cccc(OC)c1 | -104*
CC1CCN(C(=O)CSc2nc3ccccc3[nH]2)CC1 | -105*
O=C(CCc1ccccc1)Nc1cccnc1Cl | -64*
Cc1ccc(C(=O)Nc2ccc(N3CCN(C)CC3)cc2)cc1 | -88*
COC(=O)CN1C(=O)S/C(=C/c2cc(C)n(C)c2C)C1=O | -167*
COC(=O)Nc1nnc(-c2ccccc2Cl)s1 | -94*
C#CCN(C)CCCOc1ccc(Cl)cc1Cl | -79*
Clc1ccc2c(c1)[C@H]1OCC[C@H]1[C@@H](c1ccco1)N2 | -168*
Cc1nc2ccc(N)cc2c(=O)n1Cc1ccc(Cl)cc1 | -74*
Cc1c(CCC(=O)N2CCC[C@H]2C(=O)O)c(=O)oc2cc3oc4c(c3cc12)CCCC4 | 77
O=C(NCc1cccnc1)c1cc(-c2ccco2)on1 | -72*
SMILES | aSyn 5UTR act
COCC(=O)N/N=C\c1ccccc1OC/C=C/c1ccccc1 | -95*
COc1cccc(NCc2cc(=O)oc3cc(-c4ccccc4)c(O)cc23)c1 | -128*
CSc1ncc(CN2CCCC(C(=O)c3ccc(C(C)(C)C)cc3)C2)cn1 (stereo not given) | -88*
Cc1noc(C(=O)Nc2cccc(Cl)c2)c1Cl | -79*
Cc1ccc(NS(=O)(=O)c2ccc(-c3cnc(C4CC4)o3)cc2)c(C)c1 | 77
COc1ccc(S(=O)(=O)N2Cc3ccccc3CC2C(=O)Nc2nccs2)cc1OC (stereo not given) | -149*
COc1cccc(N=NC2C(=O)N(C(N)=S)N=C2C)c1 (stereo not given) | -95*
CNc1sc(C(=O)c2cccs2)c(N)c1-c1nc2ccccc2s1 | -157*
O=C(NCCOc1ccccc1)C1CCCCC1 | -89*
C/C(=N\Nc1ccccc1[N+](=O)[O-])c1ccc(N2CCOCC2)cc1 | -82*
O=C(NCCc1nnc2ccccn12)c1cccs1 | -67*
CC(=O)c1ccc(NC(=O)/C(Cl)=C/c2ccccc2)cc1 | -175*
c1ccc(-c2cc3nccc(-c4ccccn4)n3n2)cc1 | -196*
CCn1c(SC(C)C)nnc1-c1cc(-c2ccccc2)sc1N | -171*
Fc1ccc(-n2nnc(-c3ncc[nH]3)n2)cc1 | -126*
COCCNC(=O)c1cc(-c2cccs2)on1 | -289*
Cc1ccc(N(O)C(=O)NCCCCNC(=O)N(O)c2ccc(C)cc2)cc1 | -97*
Cc1ccc(-c2noc(CN3CCC(C(N)=O)CC3)n2)cc1 | -86*
CCn1cnc2cc(NCc3ccc(Cl)cc3)ccc21 | -111*
Cc1ccc2nc(NC(=O)COC(=O)c3ccncc3)sc2c1 | -118*
COC(=O)/C(=C1/Oc2ccc(C)cc2S1)C(F)(F)F | -152*
Cn1nnnc1SCc1nnc(-c2ccc(Cl)cc2)o1 | -75*
C/C(N)=C(/C#N)C(=O)CSc1nnnn1-c1ccc(C)cc1 | -90*
C(=N\Nc1ccc2nncn2n1)/c1ccccn1 | 67
Cc1ccc2nc(-c3ccc(NC(=O)CN4C(=O)c5ccccc5C4=O)cc3)sc2c1 | -200*
SMILES | aSyn 5UTR act
COCCn1c(C)cc(C(=O)CSc2ccc3ccccc3n2)c1C | -141*
COc1ccc(/C(C)=N/NC(=O)c2cccc(S(=O)(=O)N3CCCC3)c2)c(O)c1 | 78
COC(=O)c1ccc2nc(NC(=O)C(C)(C)C)sc2c1 | 60
CCOC(=O)c1c(C)[nH]c(N=Nc2ccc(C)cc2)c1C | -271*
Cc1ccc(SCc2nc3ccccc3[nH]2)cc1 | -128*
CCC(C)c1ccc(N(C(=O)c2ccco2)C(C(=O)NC2CCCC2)c2cccnc2)cc1 (stereo not given) | -115*
Cc1cnc(NC(=O)c2cccs2)s1 | -82*
CCN(CC)C(=O)N1c2ccccc2C=Cc2ccccc21 | -101*
COc1ccc(C(=O)Cc2cc3ccccc3oc2=O)cc1 | -125*
CSc1ccccc1OCc1cc(C(=O)N(C)Cc2cnccn2)no1 | -97*
COc1ccc(C(=O)Nn2c(SCC(=O)NCc3ccccc3)nc3ccccc3c2=O)cc1 | 77
COC(=O)CCC(=O)c1oc2ccc(OC)cc2c1N | -62*
N#Cc1ccc(-c2cccnc2)nc1SCC(=O)c1ccccc1 | -116*
Cc1cc(C)n2c(Br)c(CSc3nc4ccccc4s3)nc2n1 | -79*
COCc1nc(-c2ccc(-c3ccc(OC)cc3)nc2OC)no1 | -123*
O=C(CSc1nnc(-c2cccs2)o1)N1CCCCC1 | -99*
